# Test results taken from PubChem BioAssay (NCI).
# Compounds without any hit were thinned out: in the full panel of roughly 83,000, 20% have a hit.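 Values shown are percent growth following 48 h exposure of cells in 96-well plates to a single concentration of compound; below 10 was considered active.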 Values without a mark were called inactive. The source made the active and inactive calls.
# System: LOX IMVI melanoma
# Experiment: NCI-60 one-dose screen, 48 h (100 = growth as untreated, 0 = no growth, -100 = all killed)
# Settings: 10 µM unless noted
row,SMILES,growth
1,COC(=O)CCSC1=C(C)C(=O)c2ccccc2C1=O,52.2%
2,CCc1cc(OC(=O)N2CCC(N3CCCCC3)CC2)ccc1Nc1cc(-c2ccc(-n3cccn3)cc2)[nH]n1,-92% (active)
3,O=C(Nc1cc(C(F)(F)F)cc(C(F)(F)F)c1)Nc1ccc2oc(=O)ccc2c1,-43.1% (active)
4,Cc1ccc2c(n1)C(=O)C(Cl)=C(Nc1ccc(C(=O)OC(C)(C)C)cc1)C2=O,-59.3% [9.25 µM] (active)
5,Cc1cc(=O)[nH]c(O)c1C#N,95.1%
6,CCN(CC)S(=O)(=O)c1ccc(-c2nc(C(Cl)Cl)nc3cc(C)nn23)cc1,35.6%
7,CNC(=O)Nc1ccc(Nc2cc(-c3ccc(-n4cccn4)cc3)[nH]n2)c(C)c1,129%

# System: SK-MEL-28 melanoma
# Experiment: as above
# Settings: 10 µM unless noted
row,SMILES,growth
1,CNc1sc(S(=O)(=O)NC)nc1S(=O)(=O)c1ccc(C)cc1,102%
2,COc1cccc(N2CCN(C3=C(Cl)C(=O)c4ncccc4C3=O)CC2)c1,105%
3,O=C1[C@@H]2Cc3c([nH]c4ccccc34)[C@@H](c3ccc(Cl)cc3)N2C(=O)CN1C1CCN(Cc2ccccc2)CC1,88.1%
4,CC(=O)OCCCCN1C=C/C(=C\C(=O)n2ccc3ccccc32)c2ccccc21,111%
5,CN1CCN(c2ccc(Nc3nc(NCCNS(=O)(=O)c4ccc5ccccc5c4)c4sccc4n3)cc2)CC1,74.4%
6,CC1=C(C)C(=O)C(Nc2ccc3c(c2)OCCO3)=C(Br)C1=O,107%
7,C=C(C)[C@@H]1CC[C@]2(C(=O)NC3CCCCC3)CC[C@]3(C)[C@H](CC[C@@H]4[C@@]5(C)CC[C@H](N)C(C)(C)[C@@H]5CC[C@]43C)[C@@H]12,109%
8,CCOC(=O)c1c(NC(=O)c2ccc(C(F)(F)F)cc2)sc2c3c(ccc12)OCN(C)C3,95.8%
9,C#CCN(C)CCCOc1ccc(NCc2ccc(/C=C/C(=O)NO)cc2)cc1Cl,-14.4% (active)
10,COc1cc(/C=N\NC(=O)c2ccc3nc(-c4ccc(Br)cc4)[nH]c3c2)cc(OC)c1OC,30.2%
11,C=C1CCc2nc(SCC(=O)O)ccc2N1,106%
12,CN1CCC[C@]2(C)[C@H]3CC[C@@H]4[C@@H]5[C@H]6OC[C@@]5(CCC6(C)C)CC[C@@]4(C)[C@]3(C)CC[C@H]2C1(C)C,96.2%
13,C=C(C=O)[C@@H]1CC[C@]2(C(=O)O)CC[C@]3(C)C(CC[C@@H]4[C@@](C)(CCC#N)[C@H](C(=C)C=O)CC[C@]43C)[C@@H]12 (some centres not stated),-5.57% (active)
14,NCCNC(=O)c1cccc(COc2ccccc2NC(=O)c2cc(Cl)c(Cl)[nH]2)c1,94.8%
15,COc1ccc(C2c3[nH]c4ccc(Cl)cc4c3CCN2c2oc(CO)nc2C#N)cc1 (configuration not stated),60.1%
16,CN(C)c1ccc(-c2cc(-c3c[nH]c4ccccc34)nc(N)c2C#N)cc1,59.8%
17,COc1ccccc1/C=C1\Oc2ccc(O)c(O)c2C1=O,94%
18,CCCCCc1ccc(S(=O)(=O)Nc2cc(-c3csc(N)n3)ccc2OC)cc1,111%
19,O=C(O)c1ccc(-n2c(=O)n(-c3cccc(C(F)(F)F)c3)c(=O)c3cc(-c4ccc(F)cc4F)ccc32)cc1,26.1%
20,Nn1c(=O)n(-c2cccc(C(F)(F)F)c2)c(=O)c2cc(-c3ccc(F)cc3F)ccc21,28%

row,SMILES,growth
1,CCCCN1C(=O)/C(=c2\sc3n(c2=O)C2C(NN=3)N(CC)C(=O)N2CC)c2cc(C)ccc21 (configuration not stated),102%
2,CC(C)[C@H]1c2[nH]c3ccccc3c2C[C@H]2C(=O)N(CCCCCCC(=O)NO)CC(=O)N12,71.7%
3,O=C(N/N=C\c1ccc(F)cc1)c1ccc2nc(-c3ccc(Br)cc3)[nH]c2c1,10.8%
4,NC1[C@H]2CN(c3cnc(C(=O)Nc4cc(F)cc5cccnc45)cn3)C[C@@H]12 (some centres not stated),86.1%
5,Cc1ccsc1[C@H]1c2[nH]c3ccccc3c2C[C@H]2C(=O)N(CCCCCCC(=O)NO)CC(=O)N12,73.7%
6,CC(=O)N(O)CCCCCNC(=O)CCC(=O)N(O)CCCCCNC(=O)CCC(=O)N(O)CCCCCN(CCCCCCCCCC[P+](c1ccccc1)(c1ccccc1)c1ccccc1)CCCCCCCCCC[P+](c1ccccc1)(c1ccccc1)c1ccccc1,13.4%
7,O=c1nc(Nc2ccc([N+](=O)[O-])cc2O)sc2ccccc12,50.8%
8,Cc1cc2nc(C(Cl)Cl)nc(-c3ccc(S(=O)(=O)N(C)C)cc3)n2n1,59.3%
9,C/C(CC1(O)C(=O)Nc2ccccc21)=N\O (configuration not stated),108%
10,C[C@]12CC[C@H]3[C@@H](CC=C4C[C@@H](O)CC[C@@]43C)[C@@H]1CC[C@@H]2[C@](C)(O)CCc1cccnc1,74.4%
11,O=C(CSc1nnc(-c2cccs2)n1-c1ccccc1)Nc1ccccc1F,81.1%
12,CC(=C(c1ccc(OCCCN(C)C)cc1)c1ccc(OCCCN(C)C)cc1)c1ccc(Cl)cc1,99.2%
13,O=C(CSc1nc2ccccc2c(=O)n1-c1ccc(Cl)c(Cl)c1)Nc1ccc(S(=O)(=O)Nc2ccc(Cl)nn2)cc1,96.3%
14,COC(=O)CCSC1=C(C)C(=O)c2ccccc2C1=O,106%
15,CCc1cc(OC(=O)N2CCC(N3CCCCC3)CC2)ccc1Nc1cc(-c2ccc(-n3cccn3)cc2)[nH]n1,-60.7% (active)
16,O=C(Nc1cc(C(F)(F)F)cc(C(F)(F)F)c1)Nc1ccc2oc(=O)ccc2c1,34.8%
17,Cc1ccc2c(n1)C(=O)C(Cl)=C(Nc1ccc(C(=O)OC(C)(C)C)cc1)C2=O,82.5% [9.25 µM]
18,Cc1cc(=O)[nH]c(O)c1C#N,108%
19,CCN(CC)S(=O)(=O)c1ccc(-c2nc(C(Cl)Cl)nc3cc(C)nn23)cc1,23.3%
20,CNC(=O)Nc1ccc(Nc2cc(-c3ccc(-n4cccn4)cc3)[nH]n2)c(C)c1,114%
